Pf Dd2 growth = blocks in vitro growth of P. falciparum Dd2 | P. falciparum Dd2 growth, SYBR Green, 72 h | Potency, µM (series often up to 28.9 µM), inactives show at the top dose activity, negative = inhibition, usual class: inhibitors | 4.3% of 120,000 active | AID 1347417; active = well fitted inhibition curve with a large enough effect;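 also: plate controls were DMSO vehicle for no effect and reference drug for full effect; nearly all actives have a fitted effect of over 65% in size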
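Infected erythrocytes (Dd2, 0.3% parasitemia, 2.5% hematocrit final) are added to compound in RPMI-1640/Albumax II medium, grown 72 h at 37C in low oxygen, then lysed with saponin/Triton-X containing SYBR Green and read by fluorescence.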
Active calls of the source: *; i = inactive; [ ] = another dose, or the depositor's remark. Many of the other results were omitted from the sample, so hits are more common in it than they were. Potency is read from the fitted curve at half-maximal effect.

SMILES	Pf Dd2 growth
O=S(=O)(c1cc(F)ccc1F)N1CCCC1c1nncn1Cc1ccncc1 (configuration not stated)	-3.8%
COc1ccccc1OCC(=O)c1ccc2c(c1)N(CCCC(=O)N1CCC(C)CC1)C(=O)CO2	i
CCCCOc1ccc(-c2nn(-c3ccccc3)cc2C2NC(=O)NC(C)=C2C(=O)OC)cc1 (configuration not stated)	i
COc1ccccc1-c1ccc(CN)cc1	-26.5%[44.1 µM]
O=C(NC1CCCCC1)N1CCC(OC2CCN(Cc3ccccc3)CC2)CC1	213.0%
CN(C)Cc1cc(C[C@@H]2C[C@H](NCc3ccc(F)cc3)C2(C)C)no1	3.16µM*
CCOc1ccc(NC(=O)C2CCN(C(=O)N3CC(C)Oc4ccc(Cl)cc43)CC2)cc1 (configuration not stated)	12.6µM*
CCOC(=O)c1ccccc1NC(=O)N(C(C)C)C1CCN(C(C)=O)CC1	-8.2%
CC1=C(C(=O)OC(C)C)C(c2ccc([N+](=O)[O-])cc2)N2C(CC(=O)N3CCCC3)=CSC2=N1 (configuration not stated)	2.82µM*
Cc1cccc(OCc2ccc(-c3nc(C#N)c(N4CCN(c5ccccc5)CC4)o3)o2)c1	10µM*
CN(Cc1ccccc1C(F)(F)F)Cc1cccc2ccccc12	i
COc1ccc(N2CCN(CC(O)COc3c(OC)cccc3OC)CC2)cc1 (configuration not stated)	11.8%
Cc1ccc(Nc2c3c(nc4ccccc24)CCC3)cc1F	i
COc1ccc(S(=O)(=O)N(CC(=O)N2CCc3ccccc3C2)c2ccc(C)cc2)cc1	-20.7%
CCn1c2c(c(=O)n3ncc(C(=O)N4CCN(c5ccc(C(C)=O)cc5)CC4)c13)CN(Cc1ccc(OC)cc1)CC2	10µM*
O=C(COc1ccccc1)N1CCCN(c2cc(-c3ccc(Br)cc3)[nH]n2)CC1	-9.9%
O=C(c1ccccn1)N1C[C@@H]2OCC(=O)N(CC3CCCCC3)[C@@H]2C1	2.1%[44.1 µM]
CCOc1cc(C)c(CN2CCCC(O)(CN(C)C)C2)cc1C(C)C (configuration not stated)	2.82µM*
CN(C)C(=O)CCC(=O)N1CCN(Cc2ccccc2)CC(O)C1 (configuration not stated)	10.5%
COC(=O)c1c(-c2ccc(Cl)cc2)noc1N1CCN(c2ccc(C(C)=O)cc2)CC1	2.1%
C[C@]1(CO)[C@H]2Cc3sc(NC(=O)c4c(F)cccc4F)nc3[C@@H](CC(=O)NC3CCCC3)[C@]2(C)CC[C@H]1O	5.01µM*
O=C(Nc1ccc(F)c(F)c1)C1CCCN1S(=O)(=O)c1cccc2nsnc12 (configuration not stated)	11.2µM*
CCCOc1ccccc1C(C)Nc1nc(-c2cccnc2)nc2c1CNC2 (configuration not stated)	11.2µM*
COc1ccc(CC(=O)N2CC[C@@H](CC(=O)O)[C@@H](CCN3CCN(c4cccc(C(F)(F)F)c4)CC3)C2)cc1	-7.9%
COc1ccc(CCNC(=O)NCc2noc3ccccc23)c(OC)c1	11.6%
SMILES	Pf Dd2 growth
COC(=O)[C@H](Cc1ccc(OC)cc1)NC(=O)[C@H]1CN(C(=O)Nc2ccccc2)CCN1C(=O)C1CCCCC1	i
COC[C@@H]1CN(Cc2cccc(OC)n2)C[C@H]1C(=O)N(C)C	i
COc1ccc2c(c1)CN(Cc1ccc(C(F)(F)F)cc1)CC[C@H]1COC(=O)N21	i
C=CCOC(=O)C1=C(C)N=C2SC=C(CC(=O)N3CCCC3)N2C1c1ccccc1Cl (configuration not stated)	-24.0%
COCCn1c(C)nnc1-c1cc(-c2cccc(CO)c2)ccn1	-24.7%[44.1 µM]
CC(=O)N1CCCC2(C1)CN(C)c1ccc(C(=O)NCC(C)C)cc12 (configuration not stated)	-0.3%[44.1 µM]
O=C(Cn1nc2c(cc1=O)CCCC2)NC1CCCc2c1[nH]c1ccccc21 (configuration not stated)	2.8%
CC1CCC2(CC1)OCC(C(=O)NCc1ccccc1)N2C(=O)c1cccc(Cl)c1 (configuration not stated)	i
CCOc1ccc(NS(=O)(=O)c2cc(Br)cc3c2N(C(=O)C2CC2)CC3)cc1	34.8%
O=C(Nc1ccccc1)c1cc2n(n1)CC(c1ccc3c(c1)OCO3)OC2 (configuration not stated)	-6.7%
CC(=O)c1nn(-c2ccc(OC(F)(F)F)cc2)nc1Nc1ccc(C)cc1	25.3%
CN(C[C@H]1CN2CC[C@H]1C[C@@H]2CNC(=O)c1ccc(C(F)(F)F)cc1)c1ccccc1	i
O=C(Nc1ccc2c(c1)OCCO2)N1CCCC(Cc2noc(-c3ccncc3)n2)C1 (configuration not stated)	i
CCOC(=O)c1c(C)oc2nc(C)nc(N3CCN(c4ccc(C)cc4C)CC3)c12	0.5%
CCn1cc2nc(SCc3ccc(F)cc3)n(Cc3ccc(Cl)cc3)c(=O)c2n1	-3.9%
CCCNC(=O)C1CCN(C(=O)N2CC(C)Oc3ccccc32)CC1 (configuration not stated)	11.2%
c1cc(-c2nc(-c3ccc(OC4CNC4)cc3)no2)ccn1	3.98µM*
O=C1NCCCCCN(C(=O)c2cccs2)[C@H]2CCC[C@@H]12	21.4%
Cc1ccc(NC(=O)N2CCCC(Cn3c(C)nc4cccnc43)C2)cc1F (configuration not stated)	-28.8%
COc1ccc(CN2CC[C@@](C)(O)[C@H](N3CCCC3)C2)cc1	21.3%[5.79 µM]
CCCCNC(=O)CCn1c(=O)c2ccccc2n(Cc2cccc(Cl)c2)c1=O	-0.6%
COc1ccc(C(=O)N2CCCC(c3nccn3CC3CCC3)C2)c(OC)n1 (configuration not stated)	-20.4%
Cc1[nH]c2c(C)ccc(C)c2c1CC(=O)N[C@@H]1CCOC[C@H]1OCCO	-2.4%
O=C1CCCCCN1C1CCN(Cc2ccsc2)CC1	7.08µM*
CCCCNC(=O)CCc1c(C)nc2c(c(C)nn2-c2ccccc2)c1C	-22.6%
SMILES	Pf Dd2 growth
O=C(O)[C@@H]1CN(Cc2ccccc2)C[C@@H]1C(=O)N1CCCCC1	-12.8%
Cn1c(=O)n(C)c2cc(CNCc3ccc(C(=O)O)cc3)ccc21	40.5%
CCC(Sc1nc2ncccc2o1)C(=O)Nc1cccc(C)c1 (configuration not stated)	-21.5%
CCOC(=O)c1cnc2cc(Cl)c(OC)cc2c1Nc1ccc(Br)cc1C	8.1%
Cc1nc2c(c(C)nn2-c2ccccc2)c(C)c1CCC(=O)NCc1ccccc1	-27.3%
COCCN1C(=O)c2ccccc2C(C(=O)Nc2cc(OC)ccc2OC)C12CCCC2 (configuration not stated)	i
CCOc1ccc(CCNC(=O)c2cc3c(=O)n(C)c4ccccc4c3s2)cc1OCC	i
COc1cccc(OCC(=O)c2ccc3c(c2)N(CC(=O)NCc2ccc(F)cc2)C(=O)CO3)c1	-7.2%
COc1cccc(-c2ccc3c(N)c(C(=O)Nc4cc(F)ccc4F)sc3n2)c1	42.8%[5.79 µM]
CCC1CN(C(=O)N2CCC(C(=O)NCCc3ccc(OC)cc3OC)CC2)c2cc(C)ccc2O1 (configuration not stated)	5.62µM*
CCOc1ccc2c(c1)c(=O)c(S(=O)(=O)c1ccc(CC)cc1)cn2CC	-10.8%
COC1CN(C2CCN(C(=O)Cc3ccccc3)CC2)C12CCOCC2 (configuration not stated)	i
COCCc1nncn1C1CCN(S(=O)(=O)c2cccc(OC)c2)CC1	10.7%
